# The source made the active and inactive calls.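 How the source made its calls, unless noted: active means inhibition of the reporter signal at or above 50%; inactive means inhibition below 50%.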
# Key:
# [1] = inhibitors of TNFa-induced NFkB p65 translocation, primary screen, imaging, HUVEC, MLSMR starter and 10KST1 sets (AID 438;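 active means inhibition above 20% together with a positive visual image hit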;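 further: compound added about 3h40 before a 20 min TNFalpha stimulation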;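 on inhibition: signal is the nuclear over cytoplasmic p65 intensity ratio per well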); details: HUVEC TNFa-induced p65 nuclear translocation; cell count: measured here: nuclei count (cytotoxicity indicator), at 2.08 µM; inhibition: at 2 µM, stronger effect = higher value, 0% TNFa-plus-vehicle, 100% no-TNFa wells
# [2] = inhibitors of mutant huntingtin aggregation, primary screen, imaging, exon1htt(103Q)mCFP cells, high-content imaging (AID 483;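 active means visual image review flags a hit and inhibition of aggregation exceeds 20%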;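 further: compound exposure lasted 3 days before fixation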;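 on nuclei count: percent of the per-plate median nuclei count of sample wells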); details: exon1htt(103Q)mCFP cell line, aggregate imaging, at 2 µM; inhibition of aggregation: stronger effect = higher value; nuclei count: measured here: cell count, toxicity
# [3] = inhibitors of E-selectin induction by TNFa, primary screen, imaging, HUVEC, immunofluorescence, MLSMR starter and 10KST1 sets (AID 487;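 active means visually confirmed hit in the image check and inhibition above 20%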;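 on inhibition: signal is fraction of cell area covered by stained E-selectin grains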;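 on nuclei count: 100% = median nuclei count of all wells on the same plate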); details: HUVEC TNFalpha-induced E-selectin immunofluorescence imaging, at 2 µM; inhibition: stronger effect = higher value; nuclei count: measured here: cell number, toxicity
# [4] = biological target: Voltage-gated potassium channel subunit beta-2 (Rattus norvegicus) (UniProt P62483); test: KvBeta enzyme negative modulators, primary screen, biochemical, NADPH fluorescence (AID 622;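 active means fluorescence slope higher than the sample average by over 3 SD, cut at about -0.22 in these data, passing the limit was not always enough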;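 further: slope of raw intensity against log time taken from 70 to 1610 s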); details: recombinant KvBeta, 4-cyanobenzaldehyde reduction, at 10 µM, stronger effect = higher value
# [5] = biological target: Voltage-gated potassium channel subunit beta-2 (Rattus norvegicus) (UniProt P62483); test: KvBeta positive modulators, primary screen, biochemical, NADPH fluorescence (AID 623;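 active means NADPH fluorescence slope more negative than the mean of all samples by about 3 SD, 99.7% confidence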;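 further: fluorescence intensity change per second fitted from 20 to 320 s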); details: Recombinant KvBeta, NADPH fluorescence decrease slope, 10 min; at 10 µM; stronger effect = lower value
# [6] = biological target: Alpha-2C adrenergic receptor (Homo sapiens) (UniProt P18825); test: modulators of alpha2C/GIRK thallium flux, primary screen, cell-based, HEK293 alpha2C/GIRK1/2 (AID 624;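 active means fluorescence slope after compound addition differing from the mean of all screened samples at 99.7% confidence, in either direction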;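 further: slope of fluorescence ratio to pre-addition baseline per second over 15 to 24 s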); details: thallium flux BTC fluorescence, at 10 µM, actives lie on both sides
# [7] = inhibitors of Sendai virus-induced IRF3 signaling, primary screen, TLR/RLR signaling modifier project, cell-based, Sendai virus stimulus, luciferase, 10K MLSCN set (AID 602276;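 active means inhibition at or above 50% at 10 µM; inactive means inhibition below 50%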;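 further: firefly luciferase from ISG56 promoter only with Renilla not read in this screen; 0% = Sendai virus plus DMSO and 100% = medium plus DMSO without virus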); details: HEK293 RL24 IRF3 luciferase reporter, at 10 µM, stronger effect = higher value
# [8] = inhibitors of poly I:C-induced TLR3 signaling, primary screen, cell-based, poly I:C stimulus, luciferase, 10K MLSCN set (AID 602277); details: HEK293-TLR3 RL24 IRF3 luciferase reporter, at 10 µM, stronger effect = higher value
# Sequence of Alpha-2C adrenergic receptor (Homo sapiens) (P18825 whole entry, looked up): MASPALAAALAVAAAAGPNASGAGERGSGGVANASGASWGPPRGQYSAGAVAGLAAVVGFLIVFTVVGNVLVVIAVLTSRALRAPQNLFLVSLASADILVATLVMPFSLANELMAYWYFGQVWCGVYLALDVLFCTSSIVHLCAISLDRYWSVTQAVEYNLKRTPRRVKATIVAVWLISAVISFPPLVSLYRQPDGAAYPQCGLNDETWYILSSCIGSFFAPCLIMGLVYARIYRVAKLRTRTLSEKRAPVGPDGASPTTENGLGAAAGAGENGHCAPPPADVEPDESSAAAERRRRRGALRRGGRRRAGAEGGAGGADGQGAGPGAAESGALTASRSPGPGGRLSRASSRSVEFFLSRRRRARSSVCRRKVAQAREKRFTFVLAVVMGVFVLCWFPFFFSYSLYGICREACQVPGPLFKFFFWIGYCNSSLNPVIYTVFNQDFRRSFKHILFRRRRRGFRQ
# Sequence of Voltage-gated potassium channel subunit beta-2 (Rattus norvegicus) (P62483 whole entry, looked up): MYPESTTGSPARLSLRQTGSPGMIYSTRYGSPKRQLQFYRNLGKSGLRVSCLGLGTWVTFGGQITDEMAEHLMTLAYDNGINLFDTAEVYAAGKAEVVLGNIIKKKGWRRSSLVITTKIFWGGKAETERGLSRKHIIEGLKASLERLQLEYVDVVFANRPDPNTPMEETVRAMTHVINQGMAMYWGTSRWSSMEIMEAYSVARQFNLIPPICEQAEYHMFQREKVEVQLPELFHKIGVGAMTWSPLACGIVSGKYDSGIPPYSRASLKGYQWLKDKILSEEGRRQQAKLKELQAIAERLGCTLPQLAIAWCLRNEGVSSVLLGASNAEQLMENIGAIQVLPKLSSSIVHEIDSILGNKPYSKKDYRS
Compound,cell count [1],inhibition [1],inhibition of aggregation [2],nuclei count [2],inhibition [3],nuclei count [3],fluorescence slope [4],NADPH fluorescence slope [5],slope [6],inhibition [7],inhibition [8]
CCC(C)(C)n1nnnc1C(c1ccc(OC)c(OC)c1)N1CCN(c2ccccc2)CC1 (stereo not drawn),252,10.9% (inactive),0.9% (inactive),80.9%,1.7% (inactive),94.4%,-0.473 (inactive),-0.000151 (inactive),0.0062 (inactive),18.8% (inactive),39.6% (inactive)
COCCOC(=O)C1=C(N)OC2=C(C(=O)CC(C)(C)C2)C1c1cccnc1 (stereo not drawn),662,4.8% (inactive),9.7% (inactive),139%,22.6% (inactive),112%,-0.452 (inactive),-4.3e-05 (inactive),0.00687 (inactive),-8.98% (inactive),19% (inactive)
O=C(NCCSc1c[nH]c2ccccc12)c1ccco1,686,-2.4% (inactive),-13.1% (inactive),108%,-15.8% (inactive),116%,-0.562 (inactive),-4e-05 (inactive),0.00591 (inactive),10.1% (inactive),32.9% (inactive)
CCN1CCN(CCCNC(=O)c2cc3sccc3n2CC)CC1,605,11% (inactive),-0.9% (inactive),105%,37.9% (inactive),108%,-0.586 (inactive),-3.5e-05 (inactive),0.00699 (inactive),-14.9% (inactive),15.5% (inactive)
CCc1cccc(NC(=O)Cn2cc3c(n2)CCCC3)c1,759,-2.8% (inactive),7.5% (inactive),101%,-27.9% (inactive),113%,-0.506 (inactive),-2.1e-05 (inactive),0.0103 (active),13.7% (inactive),26.6% (inactive)
CCOC(=O)c1cc2ccc(OC)c(OC)c2c(=O)s1,452,4.9% (inactive),-3.4% (inactive),102%,36.3% (inactive),108%,-0.396 (inactive),-2.4e-05 (inactive),0.00363 (inactive),-11.9% (inactive),-12.5% (inactive)
CCOC(=O)C(C)C1(O)c2ccccc2-c2ncccc21 (stereo not drawn),316,4.9% (inactive),-6.7% (inactive),117%,6.6% (inactive),97.7%,-0.296 (inactive),-6.5e-05 (inactive),0.00533 (inactive),4.67% (inactive),8.95% (inactive)
Cc1ccc(S(=O)(=O)CCC(=O)Nc2ccc3c(c2)OCO3)cc1,666,-12.2% (inactive),-1.1% (inactive),131%,-26.9% (inactive),115%,-0.587 (inactive),-6.2e-05 (inactive),0.00603 (inactive),-0.686% (inactive),12.3% (inactive)
Cc1noc(C)c1C(=O)N1CCN(C(=O)c2sc3cc(Cl)ccc3c2Cl)CC1,600,-5.4% (inactive),0.7% (inactive),111%,-78.2% (inactive),100%,-0.328 (inactive),-6.4e-05 (inactive),0.00474 (inactive),8.91% (inactive),9.68% (inactive)
O=C(c1ccccc1)N1CCN(CC2CC=CCC2)CC1 (stereo not drawn),391,-9.9% (inactive),21.1% (inactive),91%,-93.3% (inactive),69.8%,-0.304 (inactive),2.3e-05 (inactive),0.00325 (inactive),6.11% (inactive),19.5% (inactive)
CC1Cc2nc(SCC(N)=O)n(Cc3ccccc3)c(=O)c2S1 (stereo not drawn),633,-14% (inactive),1.8% (inactive),90.7%,-15.2% (inactive),113%,-0.438 (inactive),2.5e-05 (inactive),0.00575 (inactive),-2.11% (inactive),36% (inactive)
Cc1ccc(CCP(=O)(O)CN2CCOCC2)cn1,380,5.9% (inactive),-2.2% (inactive),100%,4.3% (inactive),95.2%,-0.437 (inactive),3.3e-05 (inactive),0.00662 (inactive),-1.89% (inactive),33.2% (inactive)
CC1(C)CC(=O)C(C=Nc2ccncc2)=C(O)C1,463,4.9% (inactive),3.3% (inactive),103%,-42.3% (inactive),120%,-0.607 (inactive),5e-06 (inactive),0.00629 (inactive),-2.33% (inactive),10.3% (inactive)
Nc1cccc2c1C(=O)N(c1ccccc1)C2=O,560,1.8% (inactive),-6% (inactive),87.9%,13.9% (inactive),107%,-0.0636 (active),-2.2e-06 (inactive),0.00303 (inactive),-20.4% (inactive),-40.4% (inactive)
Cc1ccccc1OCc1nc2ccccc2c(=O)n1/N=C/c1ccco1,373,-13.1% (inactive),4% (inactive),57.5%,-47.5% (inactive),85.3%,-0.46 (inactive),-4.6e-05 (inactive),0.00374 (inactive),-5.07% (inactive),-33% (inactive)
O=C(NCCc1ccccc1)C1CCCN(S(=O)(=O)c2cccs2)C1 (stereo not drawn),901,6.9% (inactive),-17.3% (inactive),111%,-27.2% (inactive),115%,-0.571 (inactive),-2.3e-05 (inactive),0.00585 (inactive),10.2% (inactive),23.9% (inactive)
Cn1c(=O)[nH]c(=O)c2c1nc(N1CCCCCC1)n2CCCSc1nc2ccccc2o1,256,4.7% (inactive),-1.5% (inactive),102%,-64.8% (inactive),98.7%,-0.609 (inactive),-4.5e-05 (inactive),0.00527 (inactive),14.2% (inactive),9.47% (inactive)
Cc1cc(C)c(C(=O)Nc2ccc(S(=O)(=O)Nc3onc(C)c3C)cc2)c(C)c1,680,0.3% (inactive),-6.2% (inactive),113%,-36.9% (inactive),114%,-0.493 (inactive),-2.1e-05 (inactive),0.00709 (inactive),18.6% (inactive),22.1% (inactive)
Cc1c(NC(=O)c2ccc(COc3ccc4ccccc4c3)o2)c(=O)n(-c2ccccc2)n1C,417,2.2% (inactive),1.1% (inactive),101%,-55.3% (inactive),109%,-0.598 (inactive),-2.6e-05 (inactive),0.0029 (inactive),-13.4% (inactive),-61.2% (inactive)
Cc1cc2c(=O)n(Cc3ccco3)c(SCC(=O)NCc3ccco3)nc2s1,502,3.1% (inactive),3.2% (inactive),84%,-50% (inactive),82.5%,-0.393 (inactive),1.9e-05 (inactive),0.00738 (inactive),14.9% (inactive),17.7% (inactive)
Cc1cccc(-n2c(SCc3cc(=O)n4ccsc4n3)nc3ccccc32)c1,439,5.1% (inactive),-3.6% (inactive),97.1%,-73.8% (inactive),112%,-0.525 (inactive),1.8e-05 (inactive),0.00495 (inactive),-11% (inactive),-9.49% (inactive)
O=C(NCc1ccccc1)C1CCN(S(=O)(=O)c2cccc3cccnc23)CC1,823,-3% (inactive),19% (inactive),65.6%,-37.7% (inactive),111%,-0.57 (inactive),1.3e-05 (inactive),0.00702 (inactive),-3.36% (inactive),33.1% (inactive)
COc1cccc(C(=O)Nc2ccc(NC(C)=O)cn2)c1,759,-4.3% (inactive),-0.2% (inactive),96.3%,-84.7% (inactive),123%,-0.469 (inactive),-5.3e-05 (inactive),0.00617 (inactive),-36.2% (inactive),-56% (inactive)
CCOc1ccc(C2C(C(=O)OC)=CN(CCOC)C=C2C(=O)OC)cc1,298,6% (inactive),-3.4% (inactive),105%,-6% (inactive),110%,-0.141 (inactive),-8.2e-06 (inactive),0.00651 (inactive),-9.2% (inactive),7.51% (inactive)
CCOC(=O)c1ccccc1NC(=O)c1c(O)c2ccccc2n(CC)c1=O,649,-12.8% (inactive),-35.3% (inactive),101%,20.2% (inactive),120%,-0.489 (inactive),-0.000195 (inactive),0.00747 (inactive),-2.85% (inactive),9.26% (inactive)
CC(=O)N1CCc2c(sc(NC(=O)c3ccc(S(=O)(=O)N(C)C)cc3)c2C#N)C1,660,-0.8% (inactive),18.5% (inactive),87.4%,7.9% (inactive),93%,-0.52 (inactive),-3.5e-05 (inactive),0.0064 (inactive),-4.77% (inactive),22.6% (inactive)
c1ccc(-c2nc3ccccc3nc2-c2ccccn2)nc1,746,-8.5% (inactive),4.8% (inactive),93.9%,-17.4% (inactive),118%,-0.491 (inactive),-3.4e-05 (inactive),0.0056 (inactive),11.1% (inactive),14.2% (inactive)
CCn1c(SCC(=O)Nc2nc(C)cs2)nnc1-c1ccco1,339,0.4% (inactive),-8.5% (inactive),114%,-93.6% (inactive),114%,-0.316 (inactive),-2.7e-05 (inactive),0.00755 (inactive),8.27% (inactive),23.4% (inactive)
